# Assay outcomes as filed in PubChem BioAssay.
# Compounds with a hit are over-represented: about 28% of the library has one in this group of screens.
# CYP2C19 inhib = blocks human cytochrome P450 2C19. hit rate 21% among 96,000. AID 778. inhibition, % at 5 µM. CYP2C19 Supersomes, luciferin-H EGE luminescence, 30 min. P33261;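 active = CYP2C19 inhibition above a set limit at 5 µM in the primary screen, cut at about 50% in these data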
# Target sequence (P33261 whole entry, looked up): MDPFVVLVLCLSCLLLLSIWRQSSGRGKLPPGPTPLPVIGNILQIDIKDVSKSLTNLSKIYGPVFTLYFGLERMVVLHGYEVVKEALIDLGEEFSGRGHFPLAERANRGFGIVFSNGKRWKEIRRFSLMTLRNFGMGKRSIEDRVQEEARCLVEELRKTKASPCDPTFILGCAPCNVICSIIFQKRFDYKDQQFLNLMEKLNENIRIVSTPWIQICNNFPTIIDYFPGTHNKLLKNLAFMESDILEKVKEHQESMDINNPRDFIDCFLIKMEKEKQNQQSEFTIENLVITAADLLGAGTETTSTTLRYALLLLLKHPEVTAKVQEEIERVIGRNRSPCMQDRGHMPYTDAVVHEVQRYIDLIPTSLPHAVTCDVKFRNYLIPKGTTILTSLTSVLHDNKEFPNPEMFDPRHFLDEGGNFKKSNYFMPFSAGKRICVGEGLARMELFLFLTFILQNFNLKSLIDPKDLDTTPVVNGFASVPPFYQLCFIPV
# CYP2C19 act = increases human CYP2C19 enzyme activity. 96,000 tested, under 10 active. P33261. activation factor at 5 µM. recombinant CYP2C19, luciferin-H EGE luminescence; stronger effect = higher value; 0 = fully inhibited enzyme, 1 = untreated enzyme;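 active = activation factor of at least 2 at 5 µM in the primary screen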
# Mac1 fbg inh = CD11b/CD18-fibrinogen binding inhibition | P05107+P11215 | K562 CD11b/CD18 adhesion to fibrinogen, ATPlite luminescence; Mn2+ added to activate the integrin | inhibition, % at 10 µM | hit rate 0.54% among 93,000 | AID 1497;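 active = primary inhibition of 50% or more at 10 µM, then 40% or more on retest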
# CYP2C9 inhib = human CYP2C9 inhibition. P11712. CYP2C9 Supersomes, luciferin-H conversion, luminescence. inhibition, % at 5 µM. hit rate 20% among 96,000. AID 777;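 active = blocking of liver enzyme CYP2C9 beyond about 50% at 5 µM, limit read from the data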
# CYP2C9 act = increases human cytochrome P450 2C9 activity. P11712. recombinant CYP2C9, luciferin-H conversion, luminescence; stronger effect = higher value; factor 1 = untreated enzyme, 0 = blocked. activation factor at 5 µM. hit rate 1.4% among 96,000;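 active = activation factor of 2 or more for CYP2C9 at a 5 µM dose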
# Mac1 fbg enh = CD11b/CD18-fibrinogen binding enhancement. P05107+P11215. K562 CD11b/CD18 adhesion to fibrinogen, ATPlite luminescence. activation, % at 10 µM. hit rate 0.07% among 93,000. AID 1499;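 active = 10 µM primary screen giving 50% or more activity, confirmed by 40% or more on retest at that dose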
# Numbers stand for hits; n = inactive; x = no result given.
SMILES,CYP2C19 inhib,CYP2C19 act,Mac1 fbg inh,CYP2C9 inhib,CYP2C9 act,Mac1 fbg enh
O=C(CCl)Nc1cccn2ncnc12,n,n,n,n,n,n
Cc1cc(NC(=O)C2CC(c3ccc(F)cc3)=NO2)n(-c2ccccc2)n1 (centres undefined),68,n,n,n,n,n
CC(=O)c1c(OC(=O)c2ccc(C)cc2)c2ccccc2n1C,n,n,n,n,n,n
C=CCNc1oc(COc2ccc(C)cc2)nc1C#N,65,n,n,n,n,n
CC(C)(C)C(=O)CSc1nccc(=O)[nH]1,n,n,n,n,n,n
Cc1nnc(NC(=O)c2ccccc2Br)s1,n,n,n,55,n,n
COc1ccc(-c2cc3ccccc3n2CC(O)CN2CCOCC2)cc1 (centres undefined),95,n,n,63,n,n
CCOC(=O)N1CCC(N2Cc3cccc(C(=O)N4CCN(C5CCCCC5)CC4)c3C2=O)CC1,n,n,n,78,n,n
CN(Cc1ccccc1)Cc1c(F)cccc1F,n,n,n,n,n,n
COc1ccc(Cn2c(SCc3ccc(C)cc3)nc3cc(OC)c(OC)cc3c2=N)cc1Cl,n,n,n,69,n,n
CCC1(C)Cc2c(sc3nc(NC)n(C)c(=O)c23)CO1 (centres undefined),56,n,n,n,n,n
CCOC(=O)N1CCC(n2c(SCC(=O)NCc3ccco3)nc3ccsc3c2=O)CC1,n,n,n,62.9,n,n
COC(=O)C1CSc2[nH]c(=O)sc2C1c1ccccc1 (centres undefined),n,n,n,n,n,n
CCCn1c(-c2cccs2)nc2ccccc21,n,n,n,n,n,n
O=[N+]([O-])c1ccc(-c2ccc(/C=N/c3c(-c4ccco4)nc4ccccn34)o2)cc1,n,n,n,n,n,n
CC(=O)OC1C(OC(C)=O)N(C(C)=O)C(=O)N1C(C)=O (centres undefined),n,n,n,n,n,n
CN(CC(=O)Nn1cnnc1)S(=O)(=O)c1ccccc1,73.0,n,n,n,n,n
CCOC(=O)c1[nH]c2ccc(OC)cc2c1NC(=O)CN1CCSCC1,76,n,n,59,n,n
Cc1ccc(S(=O)(=O)N2CCCC(C(=O)NCc3cccnc3)C2)cc1Cl (centres undefined),86,n,n,n,n,n
COc1ccc(CCNC(=O)CSc2nc(-c3ccco3)cc(C(F)(F)F)n2)cc1,58,n,n,69,n,n
CCSc1nc2sc3c(c2c(=O)n1C1CCCCC1)CCN(C)C3,71,n,n,n,n,n
CCOC(=O)CC(N)c1ccc(OC)cc1 (centres undefined),n,n,n,n,n,n
CC1(C(=O)NC2CCCCCCC2)CC1(Cl)Cl (centres undefined),n,n,n,n,n,n
N#C/C(=C/c1ccc(Sc2nc3ccccc3[nH]2)o1)c1cccc(Br)c1,96.4,n,n,97.0,n,n
O=C(COC(=O)CCC(=O)Nc1nccs1)NCc1ccco1,n,n,n,n,n,n
SMILES,CYP2C19 inhib,CYP2C19 act,Mac1 fbg inh,CYP2C9 inhib,CYP2C9 act,Mac1 fbg enh
c1ccc(N2CCN(c3nnc(Cc4cccnc4)c4ccccc34)CC2)nc1,53,n,x,n,n,x
COc1ccc(CCNC(=O)CN2CCC(C(N)=O)CC2)cc1,n,n,n,n,n,n
COC(=O)C1=C(C)N(C2CCCC2)C(=O)C1(NC(C)=O)C(F)(F)F (centres undefined),n,n,n,n,n,n
Cc1c(C2OC(=O)C3(CCCCC3)C(=O)C2(C)C)c(=O)n(-c2ccccc2)n1C (centres undefined),n,n,n,n,n,n
COc1cc(-c2nnc(-c3ccc(S(=O)(=O)c4ccccc4)cc3)o2)cc(OC)c1OC,61,n,n,61,n,n
Cc1ccc(C)c2c3c([nH]c12)-c1nonc1CC3,n,n,n,n,n,n
c1ccc(CNC2=NCCC2)nc1,n,n,n,n,n,n
CC(=O)c1c(NC(=O)C(C)C)nc(C)nc1-c1ccccc1,n,n,n,55,n,n
CC(=O)c1c(C)nc2nonc2c1N,n,n,n,n,n,n
O=C(NCCCN1CCN(c2cccc(Cl)c2)CC1)c1ccc(N2CCCC2=O)cc1,n,n,n,66,n,n
O=C(OCc1ccccc1)C1CCCN1C(=O)c1cccs1 (centres undefined),72,n,n,n,n,n
CCOC(=O)C1=C(C)N=C2SCCC(=O)N2C1c1cccs1 (centres undefined),n,n,n,n,n,n
COC(=O)C1=C(C)NC(=O)CC1c1cc2c(cc1Br)OCO2 (centres undefined),82,n,n,71,n,n
CCOC(=O)c1sc(NC(=O)CSc2nnc(C)s2)c(C(=O)OCC)c1C,62,n,n,88,n,n
COC(=O)COc1ccc(Oc2nc(SC)nc(N(C)C)n2)nn1,n,n,n,n,n,n
COc1ccc(C2NC(=O)NC(O)(C(F)(F)F)C2C(=O)c2ccc(C)cc2)cc1 (centres undefined),n,n,n,n,n,n
O=C(O)C1C2C=CC(C2)C1C(=O)NC(c1ccccc1)c1ccccc1 (centres undefined),n,n,n,n,n,n
CC1=NOC2(C1)N(C)c1ccccc1C2(C)C (centres undefined),58,n,n,n,n,n
O=C(/C(C=Nc1ccc(Br)cc1)=C(/O)c1ccco1)C(F)(F)F,x,x,n,x,x,n
CCN1C(=O)c2cccc3c(NC(=O)c4ccc(S(=O)(=O)N5CCOCC5)cc4)ccc1c23,n,n,n,74,n,n
COc1ccc(OC)c(-c2cc(C(=O)N3CCc4ccccc4C3)no2)c1,n,n,n,n,n,n
Cc1nc2ccc(S(=O)(=O)N(C)CC(=O)NCc3ccc4c(c3)OCO4)cc2s1,57.2,n,n,53.4,n,n
OCCN(CCO)Cc1ccc(Br)cc1,n,n,n,n,n,n
CC(C)Oc1nnnn1-c1ccccc1,n,n,n,63,n,n
O=C(CO/N=C/c1cccc([N+](=O)[O-])c1)Nc1ccc2ccccc2c1,n,n,n,88.0,n,n
CC(=O)SC(C)CC(=O)NCc1ccccc1 (centres undefined),n,n,n,n,n,n
COc1ccc(C2NC(=S)N3C(c4ccc(OC)cc4)NC(=S)N23)cc1 (centres undefined),51.1,n,n,n,n,n
COc1cc2c(C(=O)N3CCN(Cc4ccc5c(c4)OCO5)CC3)cn(C)c(=O)c2cc1OC,n,n,n,n,n,n
Cc1ccc(Cl)cc1NC(=O)Cn1cc2c(n1)CCCC2,n,n,n,n,n,n
